# This is one part of a sample in which hits are shown more often than they occur.
# AMA1 RON2 block: disrupts binding of P. falciparum AMA1 to RON2 | AlphaScreen AMA1-biotinylated RON2 peptide binding | Potency, µM (titrated, usually from 58.2 µM), for inactives: top-dose activity change, negative = inhibition, hits mostly inhibitors | 360,000 compounds, 0.2% hits | AID 720542; active means well fitted inhibition curve with a large enough effect; inconclusive means small, poorly fitted or top-dose-only effect; inactive means no such curve, though single readings can be large or run the other way;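 further: potency means the concentration at half of the fitted maximal effect; 0% = vehicle wells and -100% = peptide control; nearly all actives have a fitted effect of over 45% in size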
#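 AMA1 (3D7) with his tag at 25 nM final met compounds first, then biotinylated RON2 peptide at 25 nM; detection used donor plus acceptor beads, 10 µg/mL apiece, read by AlphaScreen after 30 min at room temperature.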
# Marburg entry inh: Marburg virus entry inhibition; Marburg virus pseudotyped entry inhibition, cell reporter; Potency, µM (titrated, usually from 37.8 µM), inactives show at the highest dose activity change, negative = inhibition, hits mostly inhibitors; 300,000 compounds, 1.8% hits; AID 540276; calls by dose curve; tested in HEK293 cells; further: potency means the concentration at half of the fitted maximal effect; on the % scale 0 is the no-effect control and ±100 the full control effect
# Shiga inhibitor: inhibitors of Shiga toxin in Vero cells | Vero cells, Shiga toxin protein synthesis inhibition reporter | inhibition, % at 38.7 µM | 290,000 compounds, 9.2% hits | AID 2315; in the data active means inhibition mostly above about 28%, no sharp cut-off; inactive means mostly below about 43%; further: 0% is about no effect
# CHX counter: counter-screen hit for Shiga toxin inhibitors, cycloheximide. AID 2314. cell reporter, cycloheximide protein synthesis inhibition counterscreen. 300,000 compounds, 12% hits. max response, %; in the data active means max response mostly above about 13%, no sharp cut-off; inactive means mostly below about 14%; further: read at 38.3 µM for the half of the compounds with a filed dose; 0% is about no effect
# Lassa entry inh: Lassa virus entry inhibition | Lassa virus pseudotype entry inhibition, cell reporter | Potency, µM (titrated, usually from 37.9 µM), for the others: at the highest dose activity change, negative = inhibition, actives largely listed as inhibitors | 300,000 compounds, 1.2% hits | AID 540256; calls by dose curve; tested in HEK293 cells; further: potency means the concentration at half of the fitted maximal effect; on the % scale 0 is the no-effect control and ±100 the full control effect; nearly all actives have a fitted effect of over 50% in size
# Numbers without * were called inactive; u = inconclusive; x = not tested or not shown; [ ] = another dose, or the depositor's remark.
SMILES,AMA1 RON2 block,Marburg entry inh,Shiga inhibitor,CHX counter,Lassa entry inh
COC1=CC(=O)OC(c2cccc(Cl)c2)C1 (stereo not given),-3%,x,x,x,x
COc1ccccc1N1CSC2=C(C#N)C(c3ccc(SC)cc3)CC(=O)N2C1 (stereo not given),0%,x,-9,-3,x
CC(C)CNC(=O)COC(=O)c1c2c(nc3ccccc13)/C(=C\c1cccs1)CC2,12%,-5%,x,x,u
CC(=O)Cc1nsc(NC(=O)c2ccc(Br)o2)n1,8%,-3%,32,-3,13%
CCCOc1cccc(C(=O)Nc2ccc(-c3nc4ccccc4o3)cc2)c1,x,x,x,x,-17%[46.1 µM]
Cc1ccc(NC(=O)COC(=O)C(CC(C)C)N2C(=O)C3CC=CCC3C2=O)c(C)c1 (stereo not given),-6%,11%,-11,-7,12%
COc1ccc(-c2nc3ccccn3c2Cl)cc1,-12%,u,22,41*,3.5µM*
C#CC(CC)(CC)NC(=O)NC1CCCCC1,0%,2%,-10,-2,-6%
CCN(CC)CCCNC(=O)c1c(O)c2ccccc2n(Cc2ccccc2)c1=O,-29%,14µM*,-11,-3,u
S=C(NC1CCCCC1)N1CCn2cccc2C1c1cccnc1 (stereo not given),-7%,8.9µM*,-8,3,u
COc1ccc(C(=O)[C@@H]2CCCCC2=O)cc1,x,24%,x,x,x
O=C(COC(=O)c1cc(Br)ccc1O)c1ccc(F)cc1,0%,17%,x,x,-4%
COc1ccc(/C=C/c2ccc3cccc(O)c3n2)c(OC)c1OC,80%,x,113*,39*,x
Cc1nc2cc(-c3ccccc3)ccc2o1,29%,u,86*,32*,0%
Cc1ccc(N2C(=O)/C(=C\c3ccc(C(C)C)cc3)N=C2SC2CCOC2=O)cc1 (stereo not given),-2%,6.3µM*,-4,-5,5µM*
COC(=O)c1c(C(=O)OC)c(-c2ccc(OC)cc2)n2c1CCC2,13%,x,-4,-9,x
COc1ccc(CCN2CC(C(=O)OCC(=O)N(C)CC(=O)Nc3ccccc3Cl)CC2=O)cc1OC (stereo not given),-6%,x,x,x,x
COc1ccc(N2C(=NC(=O)C3CC3)SC3CS(=O)(=O)CC32)cc1Cl (stereo not given),0%,x,-3,-1,x
CCC(Oc1ccccc1)C(=O)Nc1cc(C)on1 (stereo not given),-20%,x,38*,15*,x
CSCCC(NS(=O)(=O)c1ccccc1F)C(=O)N1CCCCCCC1 (stereo not given),2%,18%,-8,-4,-12%
Cc1sc2ncnc(N3CCC(C(=O)Nc4nnc(SCc5ccccc5F)s4)CC3)c2c1C,-4%,u,x,x,2%
O=C(Cc1cccs1)Nc1ccccc1C(=O)O,11%,-6%,21,21*,11%
O=C(NCCCN1CCOCC1)c1cc(-c2ccccc2)on1,17%,20%,137*,13*,u
COc1ccc(N2CCN(C(=O)C3Cc4ccccc4CN3C(=O)c3ccccc3)CC2)cc1 (stereo not given),-29%,7%[46.1 µM],71*,61*,17%
CSc1ccc(CN(C)C(=O)CNC(=O)c2ccc3c(c2)OCO3)cc1,-6%,-1%,x,x,-7%
SMILES,AMA1 RON2 block,Marburg entry inh,Shiga inhibitor,CHX counter,Lassa entry inh
Cc1ccc(/C=N/Nc2ccc3ccccc3n2)o1,7%,1.3µM*,-6,2,5µM*
N#CC(C(=O)Nc1ccccc1)=C1CCCCC1,2%,15%,16,15*,5%
c1ccn2cc(-c3ccc4c(c3)OCO4)cc2c1,-7%,-2%[46.1 µM],48,8,3%
O=C(Nc1nc2c(s1)CCCC2)c1ccc(S(=O)(=O)N2CCCc3ccccc32)cc1,-13%,23µM*,11,10*,u
CCOc1ccc(-n2c(SCC(=O)N3CCc4ccccc43)nc3c([nH]c4ccccc43)c2=O)cc1,x,x,x,x,-16%[46.1 µM]
O=C(/C=C/c1cccs1)N1CCc2ccccc21,-1%,8.2µM*,-4,27*,u
CCCC(=O)Nc1ccc(Sc2ccc([N+](=O)[O-])cc2)cc1,-12%,20µM*,-4,-1,10µM*
Cc1cc(OCC(=O)NC(C)(C)C)ccc1Cl,23%,u,22*,51*,u
Cc1ccc(C)c(NC(=O)CSc2c(C)cnc3c2c(=O)n(C)c(=O)n3C)c1,x,x,x,x,5%[46.1 µM]
COc1ccc(S(=O)(=O)CCC(=O)N2CCN(c3ccc(C(C)=O)cc3)CC2)cc1,16%,u,56*,15*,u
Cc1c(O)ccc(/C(Cc2ccc3ccccc3n2)=N\O)c1O,21%,-2%,121,16,u
O=[N+]([O-])c1cc(-c2nc(-c3ccncc3)no2)cc([N+](=O)[O-])c1,12%,0%,2,-3,10%
COc1cc(/C=C2\NC(=S)N(C)C2=O)ccc1O,-19%,u,35,11,-9%[46.1 µM]
O=[N+]([O-])c1ccc(CNc2ccc(F)cc2)s1,-21%,u,-10,-1,-16%
Cc1cc(NC(=O)Nc2cccc(C(F)(F)F)c2)no1,43%,0%,-7,2,6%
NC(=S)Cc1nc2n(n1)Cc1ccccc1-2,61%,0%,-9,-2,-19%
CC(C)=CCC/C(C)=C/CC/C(C)=C/COc1ccc2ccc(=O)oc2c1,0%,x,x,x,x
c1ccc(Cc2ccc(OCCN3CCOCC3)cc2)cc1,-9%,u,55*,21*,4%
Cc1ccccc1OCc1nnc(SCc2cc(=O)c3cccc(F)c3[nH]2)n1C,x,x,x,x,-15%[46.1 µM]
COc1ccc(/C=C(\C#N)C(=O)NC(C)c2ccccc2)cc1O (stereo not given),16%,-7%[46.1 µM],17,13*,1%
COc1ccc2c(c1)c1c(c(=O)n(Cc3ccccc3)c(=O)n1CC(=O)Nc1ccccc1OC)n2C,x,x,x,x,9%[46.1 µM]
CCc1ccc(/C=C\C(=O)N2CCc3ccccc3C2)cc1,12%,18%,43*,13*,7%
Cc1ccc2occ(CC(=O)Nc3c(C(=O)Nc4ccc(Cl)cc4)oc4ccccc34)c2c1,x,1%[46.1 µM],x,x,-2%[46.1 µM]
O=[N+]([O-])c1ccc(OCc2cnc(Cl)s2)c([N+](=O)[O-])c1,-24%,12%[14.2 µM],38,20*,-8%
CCOc1ccc(-n2nc3ccc(NC(=O)CC)cc3n2)cc1,0%,24%,55*,31*,u
CCOC(=O)c1nn(-c2ccc([N+](=O)[O-])cc2)cc1O,-2%,x,46*,31*,x
COc1cccc(-c2csc(NC(=O)C3CC3)n2)c1,-8%,x,40,18,x
O=C(NCC(=O)N1CCN(Cc2ccccc2)CC1)c1ccc(Cl)cc1,-5%,x,9,18*,x
